# Assay results reported in PMC7862700, “An all-to-all approach to the identification of sequence-specific readers for epigenetic DNA modifications on cytosine”.
# Assays:
# Experiment in all cases: DAPPL (digital affinity profiling via proximity ligation, sequencing); 10 mM Tris-HCl pH 7.5, 50 mM NaCl, 1 mM DTT, 4% glycerol, room temperature, 30 min; GST-TFs on glutathione beads, 16-mer random dsDNA library, 0.1% formaldehyde crosslink after washing; high values mean tight binding
# FEV = target: T1, FEV (Homo sapiens, UniProt Q99581 1-238); details: protein: recombinant; tags: N-terminal GST; dsDNA, one strand shown
# T1 sequence: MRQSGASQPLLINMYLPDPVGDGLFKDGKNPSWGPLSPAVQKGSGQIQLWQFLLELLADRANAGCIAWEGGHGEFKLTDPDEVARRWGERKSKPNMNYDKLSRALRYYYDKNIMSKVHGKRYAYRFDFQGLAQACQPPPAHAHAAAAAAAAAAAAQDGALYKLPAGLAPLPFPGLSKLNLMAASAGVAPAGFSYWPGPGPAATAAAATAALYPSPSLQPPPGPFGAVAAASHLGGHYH
# Summary of the method: (§1)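 In yeast, human transcription factors were expressed with a GST fusion, then pulled down on glutathione beads and given DNA barcodes. Pooled with a tag-only sample, they were exposed to 200 nmole of a 16-mer random double-stranded DNA library (Tris/NaCl/DTT/glycerol buffer, room temperature, 30 min), washed, crosslinked with 0.1% formaldehyde, proximity-ligated using BsaI/T4 ligase for 1 h at 37 °C, PCR-amplified and read on an Illumina NextSeq500. Each hexamer's frequency of reads for a factor, divided by the matching frequency for the tag-only sample, gives the binding signal.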
# ETV5 = ETV5 (Homo sapiens, UniProt P41161 1-510); details: protein: recombinant; tags: N-terminal GST; dsDNA, one strand shown
# Sequence of ETV5 (P41161 whole entry): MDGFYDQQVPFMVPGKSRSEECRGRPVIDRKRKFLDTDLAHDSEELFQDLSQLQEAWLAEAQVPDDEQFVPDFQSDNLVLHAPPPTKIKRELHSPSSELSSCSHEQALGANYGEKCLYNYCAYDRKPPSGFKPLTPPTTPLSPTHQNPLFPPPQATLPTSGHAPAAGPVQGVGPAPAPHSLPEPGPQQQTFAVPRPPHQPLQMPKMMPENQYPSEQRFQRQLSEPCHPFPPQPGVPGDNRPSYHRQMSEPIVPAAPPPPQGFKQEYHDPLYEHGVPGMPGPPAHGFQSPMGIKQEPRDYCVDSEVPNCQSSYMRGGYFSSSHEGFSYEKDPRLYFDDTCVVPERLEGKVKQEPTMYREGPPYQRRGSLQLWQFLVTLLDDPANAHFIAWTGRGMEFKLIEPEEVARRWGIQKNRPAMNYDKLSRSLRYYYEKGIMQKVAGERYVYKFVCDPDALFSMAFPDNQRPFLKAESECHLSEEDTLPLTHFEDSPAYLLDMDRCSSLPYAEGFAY
# Summary of the method: as §1
# HSF1 = HSF1 (Homo sapiens, UniProt Q00613 1-529); details: protein: recombinant; tags: N-terminal GST; chain copies: 3; dsDNA, one strand shown
# Sequence of HSF1 (Q00613 whole entry): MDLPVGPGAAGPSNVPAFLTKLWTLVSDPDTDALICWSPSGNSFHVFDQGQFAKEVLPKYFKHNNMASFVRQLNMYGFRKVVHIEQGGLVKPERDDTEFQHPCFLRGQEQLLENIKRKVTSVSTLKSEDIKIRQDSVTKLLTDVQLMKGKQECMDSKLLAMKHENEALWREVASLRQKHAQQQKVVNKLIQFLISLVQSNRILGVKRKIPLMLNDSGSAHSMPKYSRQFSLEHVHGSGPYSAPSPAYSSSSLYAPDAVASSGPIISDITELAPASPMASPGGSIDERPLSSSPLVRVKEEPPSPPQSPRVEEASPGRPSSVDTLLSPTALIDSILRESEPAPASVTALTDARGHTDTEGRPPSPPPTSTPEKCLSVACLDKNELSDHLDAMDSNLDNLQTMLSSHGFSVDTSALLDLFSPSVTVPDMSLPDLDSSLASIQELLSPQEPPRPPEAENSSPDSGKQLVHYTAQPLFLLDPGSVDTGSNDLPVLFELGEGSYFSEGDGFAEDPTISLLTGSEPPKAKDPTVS
# Summary of the method: as §1
# SPIC = target: T2, SPIC (Homo sapiens, UniProt Q8N5J4 1-248); details: protein: recombinant; tags: N-terminal GST; dsDNA, one strand shown
# T2 sequence: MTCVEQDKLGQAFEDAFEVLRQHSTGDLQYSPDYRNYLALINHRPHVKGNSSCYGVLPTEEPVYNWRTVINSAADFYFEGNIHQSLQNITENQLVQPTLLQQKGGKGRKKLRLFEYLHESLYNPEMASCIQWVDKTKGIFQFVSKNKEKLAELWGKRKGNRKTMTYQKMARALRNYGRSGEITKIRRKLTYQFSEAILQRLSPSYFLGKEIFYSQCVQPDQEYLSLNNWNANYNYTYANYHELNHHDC
# Summary of the method: as §1
# ELF4 = ELF4 (Homo sapiens, UniProt Q99607 1-663); details: protein: recombinant; tags: N-terminal GST; dsDNA, one strand shown
# Sequence of ELF4 (Q99607 whole entry): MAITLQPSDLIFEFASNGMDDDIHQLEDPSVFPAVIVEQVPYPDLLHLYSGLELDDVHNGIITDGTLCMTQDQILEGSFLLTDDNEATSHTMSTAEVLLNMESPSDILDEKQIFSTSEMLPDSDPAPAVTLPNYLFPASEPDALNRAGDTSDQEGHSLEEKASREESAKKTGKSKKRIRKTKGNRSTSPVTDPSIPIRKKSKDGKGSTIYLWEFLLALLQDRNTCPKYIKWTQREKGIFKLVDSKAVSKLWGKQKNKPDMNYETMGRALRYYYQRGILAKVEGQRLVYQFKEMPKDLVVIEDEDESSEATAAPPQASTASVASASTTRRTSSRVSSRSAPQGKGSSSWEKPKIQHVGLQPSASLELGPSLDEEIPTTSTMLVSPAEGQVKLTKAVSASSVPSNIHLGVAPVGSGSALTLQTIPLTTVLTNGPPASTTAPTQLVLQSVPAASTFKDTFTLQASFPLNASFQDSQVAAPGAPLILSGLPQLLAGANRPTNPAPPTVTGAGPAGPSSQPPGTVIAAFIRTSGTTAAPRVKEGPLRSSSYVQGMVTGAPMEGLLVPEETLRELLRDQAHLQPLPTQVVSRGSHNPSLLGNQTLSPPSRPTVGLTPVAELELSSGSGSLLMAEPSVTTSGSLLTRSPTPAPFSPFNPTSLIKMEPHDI
# Summary of the method: as §1
# ELK4 = target: T3, ELK4 (Homo sapiens, UniProt P28324-2 1-405); details: protein: recombinant; tags: N-terminal GST; dsDNA, one strand shown
# T3 sequence: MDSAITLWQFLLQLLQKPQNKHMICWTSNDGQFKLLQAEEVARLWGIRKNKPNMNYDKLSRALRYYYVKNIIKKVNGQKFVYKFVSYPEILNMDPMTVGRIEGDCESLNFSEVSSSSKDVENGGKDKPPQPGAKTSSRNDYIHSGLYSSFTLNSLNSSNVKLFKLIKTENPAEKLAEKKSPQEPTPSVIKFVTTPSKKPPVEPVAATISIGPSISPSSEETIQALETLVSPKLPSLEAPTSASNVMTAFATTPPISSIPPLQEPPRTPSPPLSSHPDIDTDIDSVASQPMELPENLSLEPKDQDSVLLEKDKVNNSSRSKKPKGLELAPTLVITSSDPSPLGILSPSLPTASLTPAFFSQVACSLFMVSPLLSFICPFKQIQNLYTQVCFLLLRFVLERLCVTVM
# Summary of the method: as §1
# ETV2 = target: T4, ETV2 (Homo sapiens, UniProt O00321 1-342); details: protein: recombinant; tags: N-terminal GST; dsDNA, one strand shown
# T4 sequence: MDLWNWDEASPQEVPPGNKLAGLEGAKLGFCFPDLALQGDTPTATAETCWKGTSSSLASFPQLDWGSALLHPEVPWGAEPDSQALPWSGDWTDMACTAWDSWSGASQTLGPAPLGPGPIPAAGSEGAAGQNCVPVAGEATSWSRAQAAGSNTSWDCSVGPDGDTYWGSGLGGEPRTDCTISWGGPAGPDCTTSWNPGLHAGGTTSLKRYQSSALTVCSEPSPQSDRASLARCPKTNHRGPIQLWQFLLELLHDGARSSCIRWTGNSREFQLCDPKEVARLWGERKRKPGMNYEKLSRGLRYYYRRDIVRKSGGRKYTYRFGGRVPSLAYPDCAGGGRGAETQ
# Summary of the method: as §1
# ELF3 = target: T5, ELF3 (Homo sapiens, UniProt P78545 1-371); details: protein: recombinant; tags: N-terminal GST; dsDNA, one strand shown
# T5 sequence: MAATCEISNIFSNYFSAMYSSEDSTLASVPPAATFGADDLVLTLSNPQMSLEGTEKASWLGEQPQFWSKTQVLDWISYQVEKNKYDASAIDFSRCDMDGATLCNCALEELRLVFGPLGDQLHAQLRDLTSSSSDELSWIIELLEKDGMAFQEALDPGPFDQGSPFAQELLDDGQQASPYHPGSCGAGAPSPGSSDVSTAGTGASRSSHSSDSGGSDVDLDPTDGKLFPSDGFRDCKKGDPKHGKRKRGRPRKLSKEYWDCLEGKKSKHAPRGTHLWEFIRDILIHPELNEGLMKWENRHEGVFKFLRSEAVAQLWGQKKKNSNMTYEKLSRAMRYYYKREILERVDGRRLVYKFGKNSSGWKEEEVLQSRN
# Summary of the method: as §1
# CRX = CRX (Homo sapiens, UniProt O43186 1-299); details: protein: recombinant; tags: N-terminal GST; dsDNA, one strand shown
# Sequence of CRX (O43186 whole entry): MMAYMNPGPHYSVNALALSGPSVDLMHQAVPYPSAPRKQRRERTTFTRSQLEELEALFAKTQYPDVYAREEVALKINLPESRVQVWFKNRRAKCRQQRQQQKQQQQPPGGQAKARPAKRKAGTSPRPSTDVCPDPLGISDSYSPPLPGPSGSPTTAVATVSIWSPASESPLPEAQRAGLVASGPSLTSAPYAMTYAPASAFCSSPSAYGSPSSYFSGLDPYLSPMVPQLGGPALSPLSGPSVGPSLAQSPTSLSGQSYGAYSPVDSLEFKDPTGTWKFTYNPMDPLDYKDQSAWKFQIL
# Summary of the method: as §1
# ETV1 = ETV1 (Homo sapiens, UniProt P50549 1-477); details: protein: recombinant; tags: N-terminal GST; dsDNA, one strand shown
# Sequence of ETV1 (P50549 whole entry): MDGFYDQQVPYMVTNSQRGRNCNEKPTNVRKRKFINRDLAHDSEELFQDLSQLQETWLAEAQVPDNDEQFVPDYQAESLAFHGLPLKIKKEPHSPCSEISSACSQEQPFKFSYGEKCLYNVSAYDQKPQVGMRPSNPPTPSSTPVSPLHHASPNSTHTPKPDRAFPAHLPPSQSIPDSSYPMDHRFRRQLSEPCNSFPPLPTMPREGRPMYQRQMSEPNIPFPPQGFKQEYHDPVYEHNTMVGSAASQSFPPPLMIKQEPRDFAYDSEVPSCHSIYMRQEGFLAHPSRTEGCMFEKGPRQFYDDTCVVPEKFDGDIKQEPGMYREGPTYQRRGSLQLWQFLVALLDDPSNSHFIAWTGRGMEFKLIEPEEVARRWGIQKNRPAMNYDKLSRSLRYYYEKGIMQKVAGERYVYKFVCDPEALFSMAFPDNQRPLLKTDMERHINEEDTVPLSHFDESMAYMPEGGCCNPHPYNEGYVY
# Summary of the method: as §1
# ERF = target: T6, ERF (Homo sapiens, UniProt P50548 1-548); details: protein: recombinant; tags: N-terminal GST; dsDNA, one strand shown
# T6 sequence: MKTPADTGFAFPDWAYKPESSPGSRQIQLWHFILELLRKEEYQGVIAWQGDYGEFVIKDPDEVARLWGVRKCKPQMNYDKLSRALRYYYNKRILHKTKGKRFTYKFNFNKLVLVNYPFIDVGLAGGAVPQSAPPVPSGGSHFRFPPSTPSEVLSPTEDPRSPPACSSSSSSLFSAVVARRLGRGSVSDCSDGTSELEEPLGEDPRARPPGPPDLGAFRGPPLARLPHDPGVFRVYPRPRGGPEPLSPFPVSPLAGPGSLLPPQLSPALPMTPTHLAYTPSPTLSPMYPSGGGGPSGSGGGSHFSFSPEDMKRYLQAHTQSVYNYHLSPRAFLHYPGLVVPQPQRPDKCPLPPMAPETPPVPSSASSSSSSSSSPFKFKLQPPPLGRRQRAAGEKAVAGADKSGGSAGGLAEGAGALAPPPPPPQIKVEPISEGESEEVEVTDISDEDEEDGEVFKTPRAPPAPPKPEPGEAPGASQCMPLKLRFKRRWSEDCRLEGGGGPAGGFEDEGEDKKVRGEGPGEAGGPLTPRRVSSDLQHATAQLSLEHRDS
# Summary of the method: as §1
# ETV3L = target: T7, ETV3L (Homo sapiens, UniProt Q6ZN32 1-361); details: protein: recombinant; tags: N-terminal GST; dsDNA, one strand shown
# T7 sequence: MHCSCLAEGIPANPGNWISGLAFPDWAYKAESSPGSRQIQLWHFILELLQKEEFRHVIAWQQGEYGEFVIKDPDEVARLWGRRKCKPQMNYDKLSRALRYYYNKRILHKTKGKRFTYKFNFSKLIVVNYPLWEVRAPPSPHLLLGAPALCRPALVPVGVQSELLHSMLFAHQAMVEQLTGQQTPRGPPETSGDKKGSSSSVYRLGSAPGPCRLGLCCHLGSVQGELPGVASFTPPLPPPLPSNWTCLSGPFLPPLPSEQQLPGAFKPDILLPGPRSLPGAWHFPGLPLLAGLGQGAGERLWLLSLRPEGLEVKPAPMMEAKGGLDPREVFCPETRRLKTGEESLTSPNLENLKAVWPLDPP
# Summary of the method: as §1
# ETS2 = target: T8, ETS2 (Homo sapiens, UniProt P15036 1-469); details: protein: recombinant; tags: N-terminal GST; dsDNA, one strand shown
# T8 sequence: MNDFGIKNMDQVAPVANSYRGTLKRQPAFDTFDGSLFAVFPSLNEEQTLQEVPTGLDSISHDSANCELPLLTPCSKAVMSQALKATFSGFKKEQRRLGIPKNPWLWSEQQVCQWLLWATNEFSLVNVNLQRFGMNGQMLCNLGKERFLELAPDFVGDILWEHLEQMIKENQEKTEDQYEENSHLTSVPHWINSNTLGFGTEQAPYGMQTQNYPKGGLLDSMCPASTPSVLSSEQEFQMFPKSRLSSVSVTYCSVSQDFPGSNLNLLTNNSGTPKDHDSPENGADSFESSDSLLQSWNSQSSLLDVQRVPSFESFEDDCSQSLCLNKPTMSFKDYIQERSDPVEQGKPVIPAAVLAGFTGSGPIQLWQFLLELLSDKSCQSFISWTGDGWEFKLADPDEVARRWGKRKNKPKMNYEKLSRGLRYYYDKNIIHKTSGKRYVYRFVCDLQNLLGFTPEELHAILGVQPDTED
# Summary of the method: as §1
# SPDEF = target: T9, SPDEF (Homo sapiens, UniProt O95238 1-335); details: protein: recombinant; tags: N-terminal GST; dsDNA, one strand shown
# T9 sequence: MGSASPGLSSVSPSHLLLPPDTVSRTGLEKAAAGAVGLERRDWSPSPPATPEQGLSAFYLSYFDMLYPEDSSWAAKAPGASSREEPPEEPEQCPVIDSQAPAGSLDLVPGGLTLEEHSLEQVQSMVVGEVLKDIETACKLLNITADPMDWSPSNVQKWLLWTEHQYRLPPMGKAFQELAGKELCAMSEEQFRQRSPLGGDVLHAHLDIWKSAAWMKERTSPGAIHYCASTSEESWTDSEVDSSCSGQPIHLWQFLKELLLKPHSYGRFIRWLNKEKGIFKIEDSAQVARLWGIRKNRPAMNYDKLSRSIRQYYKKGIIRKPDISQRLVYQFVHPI
# Summary of the method: as §1
# ETV7 = target: T10, ETV7 (Homo sapiens, UniProt Q9Y603 1-341); details: protein: recombinant; tags: N-terminal GST; dsDNA, one strand shown
# T10 sequence: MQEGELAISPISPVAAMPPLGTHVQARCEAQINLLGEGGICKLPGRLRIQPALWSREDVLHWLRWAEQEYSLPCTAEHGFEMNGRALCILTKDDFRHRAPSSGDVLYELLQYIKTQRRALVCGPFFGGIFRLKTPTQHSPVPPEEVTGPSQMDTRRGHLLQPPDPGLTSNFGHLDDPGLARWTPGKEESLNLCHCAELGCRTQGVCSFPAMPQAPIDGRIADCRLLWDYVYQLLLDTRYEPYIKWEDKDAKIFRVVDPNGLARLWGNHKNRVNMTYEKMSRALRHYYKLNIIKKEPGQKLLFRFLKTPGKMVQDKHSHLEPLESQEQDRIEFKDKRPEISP
# Summary of the method: as §1
# ELF5 = target: T11, ELF5 (Homo sapiens, UniProt Q9UKW6-2 1-255); details: protein: recombinant; tags: N-terminal GST; dsDNA, one strand shown
# T11 sequence: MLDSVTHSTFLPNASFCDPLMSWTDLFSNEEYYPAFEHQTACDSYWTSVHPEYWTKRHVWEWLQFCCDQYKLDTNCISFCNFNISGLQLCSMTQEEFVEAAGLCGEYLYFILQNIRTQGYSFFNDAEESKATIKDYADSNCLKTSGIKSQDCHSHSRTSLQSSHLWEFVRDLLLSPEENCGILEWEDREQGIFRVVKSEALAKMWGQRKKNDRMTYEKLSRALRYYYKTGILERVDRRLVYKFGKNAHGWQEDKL
# Summary of the method: as §1
# ETV3 = target: T12, ETV3 (Homo sapiens, UniProt P41162-2 1-143); details: protein: recombinant; tags: N-terminal GST; dsDNA, one strand shown
# T12 sequence: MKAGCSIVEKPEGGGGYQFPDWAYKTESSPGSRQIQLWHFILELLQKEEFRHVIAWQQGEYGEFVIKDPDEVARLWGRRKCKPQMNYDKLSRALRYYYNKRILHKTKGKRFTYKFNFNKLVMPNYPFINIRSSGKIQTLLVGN
# Summary of the method: as §1
# ETV6 = ETV6 (Homo sapiens, UniProt P41212 1-452); details: protein: recombinant; tags: N-terminal GST; dsDNA, one strand shown
# Sequence of ETV6 (P41212 whole entry): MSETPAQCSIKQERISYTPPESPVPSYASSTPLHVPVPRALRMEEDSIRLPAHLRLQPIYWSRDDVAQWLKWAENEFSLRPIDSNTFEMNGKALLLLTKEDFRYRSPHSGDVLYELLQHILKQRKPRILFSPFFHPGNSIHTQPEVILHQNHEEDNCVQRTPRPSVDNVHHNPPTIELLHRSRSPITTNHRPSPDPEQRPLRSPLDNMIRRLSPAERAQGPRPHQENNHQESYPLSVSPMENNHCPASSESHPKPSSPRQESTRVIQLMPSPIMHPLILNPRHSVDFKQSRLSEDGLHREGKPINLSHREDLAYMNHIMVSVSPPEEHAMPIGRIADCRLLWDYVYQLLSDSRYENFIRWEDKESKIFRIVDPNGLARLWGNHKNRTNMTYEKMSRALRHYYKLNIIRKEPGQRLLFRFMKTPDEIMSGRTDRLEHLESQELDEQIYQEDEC
# Summary of the method: as §1
sequence,measurement,setting,value
CTACAA,binding signal,FEV,"1.14 fold enrichment (6-mer frequency, TF over GST control)"
same,binding signal,ETV5,"1.21 fold enrichment (6-mer frequency, TF over GST control)"
same,binding signal,HSF1,"1.16 fold enrichment (6-mer frequency, TF over GST control)"
same,binding signal,SPIC,"1.2 fold enrichment (6-mer frequency, TF over GST control)"
same,binding signal,ELF4,"1.18 fold enrichment (6-mer frequency, TF over GST control)"
same,binding signal,ELK4,"1.21 fold enrichment (6-mer frequency, TF over GST control)"
same,binding signal,ETV2,"1.18 fold enrichment (6-mer frequency, TF over GST control)"
same,binding signal,ELF3,"1.03 fold enrichment (6-mer frequency, TF over GST control)"
same,binding signal,CRX,"1.04 fold enrichment (6-mer frequency, TF over GST control)"
same,binding signal,ETV1,"1.13 fold enrichment (6-mer frequency, TF over GST control)"
same,binding signal,ERF,"1.05 fold enrichment (6-mer frequency, TF over GST control)"
same,binding signal,ETV3L,"1.15 fold enrichment (6-mer frequency, TF over GST control)"
same,binding signal,ETS2,"1.16 fold enrichment (6-mer frequency, TF over GST control)"
same,binding signal,SPDEF,"1.14 fold enrichment (6-mer frequency, TF over GST control)"
same,binding signal,ETV7,"1.01 fold enrichment (6-mer frequency, TF over GST control)"
same,binding signal,ELF5,"1.16 fold enrichment (6-mer frequency, TF over GST control)"
same,binding signal,ETV3,"1.1 fold enrichment (6-mer frequency, TF over GST control)"
same,binding signal,ETV6,"1.18 fold enrichment (6-mer frequency, TF over GST control)"
